# Unmarked numbers belong to inactive results.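 Rule for the calls: active = MAPPIT score above the 99th percentile of random reference set scores in the same batch; inactive = at or below it.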
# B1: mex1 (protein)
# chain: MCNALCECLKCPGKVVCCCCSCACKMLLSIVFSALLMVVVIGLIVYFTVFYHKDKNTDEVQKQVAQLTPIVKRSIRDYFNKEY
# B2: dan (protein)
# chain: MNIRMGTKGKRPLRSLTPRDKIHAIQRIHDGESKASVARDIGVPESTLRGWCKNEDKLRFMSRQSATDNLCADALGDKMDGGGGGGGGAGGGGLLGPPEKRQRLDGALPLNFSNKLKFDELAFKRSPLNGLDYSTNKNLADLGYNGLPVDYAAFNGGVKAKVFGADINRPAADPSLNAISPLSSLTHLSGLTGISQSPLAISFNELTTNLNLLAQLNPGLAAMSGLNSFPAGAGNLRTPKPSGQTPLQVQSPRSDSGDRSAQGLSVKNWAKQKPGEGQGSLNLSIKNEGKGGDIKSPSPSIAPSQMGGPMTLSNLAEDPLLYWLKSQQTMLGLNPLYPPTIPMGVTSPPIRSSTPQHMSQLAQTPPIPSAPLTPSSTPSGSLDEKNAAWYNWCKAFGASLHTLNPNAATLAALQANQLQQQVATTAAEGGSMGDPSNILYSHLTKETETPSVRSLSSNEQNPEADEATETDLDGEVEPEASGKPEDLSAAGKVMTPSQSPIAHSSGSRSPEPKAKTKTPETTNSTSECKKILDNMLFKMGGMEATGPLMPEQGSSESEGSFQDTSNPHTNNNDVSASNNNNNNNSNKTDEEEKAKYLDCTADEDIEAIRHGEKFLQWLENCSNPRVTAVQLMQLRFLIAAIKSGNETPMIEKSALPEDSEEHAAEEEGSGRGKSRRRK
# B3: Syngr (protein)
# chain: MDMLNQILSINNGGAYGGGKAGGAFDPLTFAMKPQVVIRALCWLFSVVVFGCISSEGWTEKDGKEYCLYNGDGMACKYGNMVGVFGFLASMGFMGGEFLFERMSSVKSRKRYVMADMGFSALWTFMYFVAFLYLWSQWSSSAPPPLGIGAGSMKTAIWFCLFSIVSWALCALMAYKRFLIGAGDEFTSAFETDPANVVHQQAYGYSMDNDNDQYSASPFGQPQQGGMEQQQSGMEYQQPTY
# B4: Cog6 (protein)
# chain: MSSTQEKPEELDRIQKRVNKILEARLESDKDTLDALSGLSTFFTENTLQNRRNLRSQIEHRSVGINENFLKAFRQVKLSLDAVCEDLDTMATSVETMKSDLETSKALTKDLIKQTNTMQRERDRLEVHKQIAQAFLARFQLSGAEHQLLYGAAKDAPIVADFFRVLDRVQSIHADCRLLMQCGYQTAAIDIMEEMTLHQEGALERLYRWTQNHCRSLENNEIGPLIVEAMSRLQDRPVLFKYVIDEYAIARRAVLVRQFIEALTEGGPGGNPKPIELHAHDPKRYIGDMFAWLHQSIPTEKENLSLLFKKCDKQDISDQLQNALGYIADGVCHPLKVRVETILQAEKDTIVLFTISNLLRFYQQIMRQVVQGGSLEECLVELQKSSEQIYLGALAAQVRSVLQRPSGGSGLALEPPQRDLVPPPSVARLLNMLKEILSVATMVDGRQADITKIVSCVIDPLLQSVQESAAHLPTVDMGVYLLNCLHHMQSSLAVYEYMDERVERLQAQSDAQLDTLTSEQASSLVANLNLGPIYAILQSNQSKIETNLLKIFMSKMDAFLELPDVLLLPQVQLIMSSSHRAAVQKRSFNVIVAIYKQIYERVHDPANGFEQPEQLLHRTPEQVAHILTST
# B5: tos (protein)
# chain: MGITGLIPFVGKASSQLHLKDIRGSTVAVDTYCWLHKGVFGCAEKLARGEDTDVYIQYCLKYVNMLLSYDIKPILVFDGQHLPAKALTEKRRRDSRKQSKERAAELLRLGRIEEARSHMRRCVDVTHDMALRLIRECRSRNVDCIVAPYEADAQMAWLNRADVAQYIITEDSDLTLFGAKNIIFKLDLNGSGLLVEAEKLHLAMGCTEEKYHFDKFRRMCILSGCDYLDSLPGIGLAKACKFILKTEQEDMRIALKKIPSYLNMRNLEVDDDYIENFMKAEATFRHMFIYNPLERRMQRLCALEDYETDERYCSNAGTLLEDSEQALHLALGNLNPFSMKRLDSWTPEKAWPTPKNVKRSKHKSIWQTNFQSENTHTPKKENPCALFFKKVDFVGKTLNEEIEANQRLEQAKQTEAELFNMYSFKAKRRRSPSREDSVDQERTPPPSPVHKSRHNPFAKERTGEEANQRSPVVCENASLLRLLSPKKASPLDGEAGVKKVDSLKRSIFAKEQVQIRSRFFATQDEQTRLQREHLRDTENDDMDEQKLSSHSGHKKLRLVCKDIPGKNPIRQRCSSQISDGETDTDTTASSLLESQDKGVPSPLESQEDLNNSQPQIPTEGNTNSTTIRIKSLDLLLENSPEPTQESDRNNNDAIILLSDDSCSSDQRASSTSSSSQQRQNFLPTSKRRVGLSKPSTAKKGTPKSRTNGKLGAVSQNQTKLSMFGFQTKPVLK
# B6: MED4 (protein)
# chain: MSFHLSTKERLLLLIDDIEMIAKELIEQAHQKISSTELVDLLDLLVAKDEEFRKMLELAEEQAKVEEAMDQLRAKVEVHDREIQKLQKSLKDAELILSTAIFQARQKLASINQANKRPVSSEELIKYAHRISSANAVSAPLTWCIGDLRRPYPTDIEMRNGLLGKSEQNINGGTVTHQNSGMPSEQQRTLSGSAGSGSGSGAGGEVPNAFQNQFNWNLGELHMTMGASGNTVALETRAQDDVEVMSTDSSSSSSSDSQ
# B7: esg (protein)
# chain: MHTVEDMLVEKNYSKCPLKKRPVNYQFEAPQNHSNTPNEPQDLCVKKMEILEENPSEELINVSDCCEDEGVDVDHTDDEHIEEEDEDVDVDVDSDPNQTQAAALAAAAAVAAAAAASVVVPTPTYPKYPWNNFHMSPYTAEFYRTINQQGHQILPLRGDLIAPSSPSDSLGSLSPPPHHYLHGRASSVSPPMRSEIIHRPIGVRQHRFLPYPQMPGYPSLGGYTHTHHHHAPISPAYSENSYYSMRSMTPESSCSSSLPEDLSLKHKNLNLNLNTSQPGEQAAAKTGDMSPETMPNASAKKDKNQPPRYQCPDCQKSYSTFSGLTKHQQFHCPAAEGNQVKKSFSCKDCDKTYVSLGALKMHIRTHTLPCKCNLCGKAFSRPWLLQGHIRTHTGEKPFSCQHCHRAFADRSNLRAHLQTHSDIKKYSCTSCSKTFSRMSLLTKHSEGGCPGGSAGSSSSSELNYAGYAEP
# B8: Orco (protein)
# chain: MTTSMQPSKYTGLVADLMPNIRAMKYSGLFMHNFTGGSAFMKKVYSSVHLVFLLMQFTFILVNMALNAEEVNELSGNTITTLFFTHCITKFIYLAVNQKNFYRTLNIWNQVNTHPLFAESDARYHSIALAKMRKLFFLVMLTTVASATAWTTITFFGDSVKMVVDHETNSSIPVEIPRLPIKSFYPWNASHGMFYMISFAFQIYYVLFSMIHSNLCDVMFCSWLIFACEQLQHLKGIMKPLMELSASLDTYRPNSAALFRSLSANSKSELIHNEEKDPGTDMDMSGIYSSKADWGAQFRAPSTLQSFGGNGGGGNGLVNGANPNGLTKKQEMMVRSAIKYWVERHKHVVRLVAAIGDTYGAALLLHMLTSTIKLTLLAYQATKINGVNVYAFTVVGYLGYALAQVFHFCIFGNRLIEESSSVMEAAYSCHWYDGSEEAKTFVQIVCQQCQKAMSISGAKFFTVSLDLFASVLGAVVTYFMVLVQLK
# B9: Rpt2 (protein)
# chain: MGQNQSAQGGAGEKKDDKDKKKKYEPPIPTRVGKKKRRAKGPDAAMKLPQVTPHTRCRLKLLKLERIKDYLMMEDEFIRNQERLKPQDEKNEEERSKVDDLRGTPMSVGNLEEIIDDNHAIVSTSVGSEHYVSILSFVDKDQLEPGCSVLLNHKVHAVVGVLSDDTDPMVTVMKLEKAPQETYADIGGLDTQIQEIKESVELPLTHPEYYEEMGIKPPKGVILYGPPGTGKTLLAKAVANQTSATFLRVVGSELIQKYLGDGPKLVRELFRVAEEHAPSIVFIDEIDAVGTKRYDSNSGGEREIQRTMLELLNQLDGFDSRGDVKVIMATNRIETLDPALIRPGRIDRKIEFPLPDEKTKRRIFTIHTSRMTLAEDVNLSELIMAKDDLSGADIKAICTEAGLMALRERRMKVTNEDFKKSKESVLYRKKEGTPEGLYL
# B10: betaTub85D (protein)
# chain: MREIVHIQAGQCGNQIGGKFWEVISDEHCIDATGTYYGDSDLQLERINVYYNEATGAKYVPRAILVDLEPGTMDSVRSGAFGQIFRPDNFVFGQSGAGNNWAKGHYTEGAELVDSVLDVVRKESEGCDCLQGFQLTHSLGGGTGSGMGTLLISKIREEYPDRIMNTFSVVPSPKVSDTVVEPYNATLSVHQLVENTDETYCIDNEALYDICFRTLKLTTPTYGDLNHLVSATMSGVTTCLRFPGQLNADLRKLAVNMVPFPRLHFFMPGFAPLTSRGSQQYRALTVPELTQQMFDAKNMMAACDPRHGRYLTVAAIFRGRMSMKEVDEQMLNIQNKNSSFFVEWIPNNCKTAVCDIPPRGLKMSATFIGNSTAIQELFKRVSEQFTAMFRRKAFLHWYTGEGMDEMEFTEAESNMNDLVSEYQQYQEATADEEGEFDEDEEGGGDE
# B11: Dhfr (protein)
# chain: MLRFNLIVAVCENFGIGIRGDLPWRIKSELKYFSRTTKRTSDPTKQNAVVMGRKTYFGVPESKRPLPDRLNIVLSTTLQESDLPKGVLLCPNLETAMKILEEQNEVENIWIVGGSGVYEEAMASPRCHRLYITKIMQKFDCDTFFPAIPDSFREVAPDSDMPLGVQEENGIKFEYKILEKHS
# B12: MCU (protein)
# chain: MSRNRAAMVSAFRLFLRPATTTTHRSLALRLAPGTTFALHLRPCHELQQHRSFASTAEDGETDKHKKPTTGEDIYVEYVNGMPHMTVRLPSRNELCQFALKPISHNVGDLLAMLRAEDRGIDRAAVINKHGVRIASSCTIESLLDDSFSIQINNRTLDVNPPKRDKVTLESMDKVGDVRKVIAQLYEAFNVGEYQLEKSNQLAKELETLRYELEPLEEKKLELSKKAARRTNFMTWMGLGLMSVQFGILARLTWWEYSWDIMEPVTYFVTYGTTMAMYAYYCVTKREYMMEDVKNREFSLSLYRNAKKVQFDVEHYNELKRKSAELEYNLRRINDPLNMQLPSHLVRTQENTPPTLTEEKAERKYT
# B13: Iru (protein)
# chain: MAEAMVVEDRPAEAKRFFCHMCNVEINIPNSDFTCPLCANGFVEELPANAPEMDSSTAGASGSARSGSSGSGSSGSHDTLSRGSSSSGSQVNVESLRNDIVSLLNMRNVPNLEITIEPNRRHSNVLHLGGFGGPSGSDSARGLTAGGRVRPANLDRLDNVLFDFLQSLPLAGATAEIVTGPGGGGVGGGGNSHMFFMGNPGDYAWGREGLDTIVTQMLNQMETSGPPPLSAQRINEIPNVQINAEEVNRKIQCSICWDDFKIDETVRKLPCSHLYHENCIVPWLNLHSTCPICRKSLADDGNDADDEFVMLDAFGPEMAADGSNSERRSASTATGTDNPSPANNPSQAAAEGGRTRPDANPAQAARNNIFTFDDDNMFLD
# Columns and labels:
# Test in all cases: MAPPIT interaction score (arbitrary units); higher = stronger binary interaction signal, active = hit call of the paper
# CG3651 = settings: MAPPIT configuration: N-N; pair source set: RRS
# CG42831 = settings: pair source set: RRS
# CG3792 = settings: MAPPIT configuration: N-C; pair source set: screen_4
# Dpm3 = settings: MAPPIT configuration: N-C; pair source set: screen_3
# CG3457 = settings: MAPPIT configuration: N-N; pair source set: Finley_Y2H
# CG3557 = settings: MAPPIT configuration: N-N; pair source set: Curagen_low_conf
# Mst84Db = settings: MAPPIT configuration: N-N; pair source set: Curagen_low_conf
# CG3517 = settings: MAPPIT configuration: N-N; pair source set: Finley_Y2H
# CG42659 = settings: MAPPIT configuration: N-C; pair source set: screen_4
# Traf-like = settings: MAPPIT configuration: N-N; pair source set: Lit-BS-16
# CG42512 = settings: MAPPIT configuration: N-C; pair source set: RRS
# Orco = settings: MAPPIT configuration: N-C; pair source set: Lit-BM-16
# CG3565 = settings: MAPPIT configuration: N-N; pair source set: DPIM
# CG9588 = settings: MAPPIT configuration: N-N; pair source set: Lit-BS-16
# Prosalpha2 = settings: MAPPIT configuration: N-N; pair source set: Lit-BM-16
# Rpn1 = settings: MAPPIT configuration: N-N; pair source set: Lit-BM-16
# Rpt1 = settings: MAPPIT configuration: N-C; pair source set: Lit-BM-16
# Rpt6 = settings: MAPPIT configuration: N-C; pair source set: Lit-BM-16
# CG34328 = settings: MAPPIT configuration: N-C; pair source set: screen_3
# CG42245 = settings: MAPPIT configuration: N-N; pair source set: RRS
# CG34345 = settings: pair source set: RRS
# CG3473 = settings: MAPPIT configuration: N-N; pair source set: screen_2
# Ubc2 = settings: MAPPIT configuration: N-N; pair source set: screen_2
# 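Note: HEK293T cells with Epo stimulation, STAT-responsive firefly luciferase reporter, fold induction versus unstimulated cells divided by the larger fold induction of two negative controls lacking either bait or prey.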
binder,measurement,setting,value
B1,MAPPIT interaction score,CG3651,0.00975
B2,MAPPIT interaction score,CG42831; MAPPIT configuration: N-C,0.788
same,MAPPIT interaction score,CG42831; MAPPIT configuration: N-N,0.273
B3,MAPPIT interaction score,CG3792,-0.645
same,MAPPIT interaction score,Dpm3,-1.36
B4,MAPPIT interaction score,CG3457,0.308
B5,MAPPIT interaction score,CG3557,0.0573
same,MAPPIT interaction score,Mst84Db,-0.0214
B6,MAPPIT interaction score,CG3517,1.9
B7,MAPPIT interaction score,CG42659,0.721
same,MAPPIT interaction score,Traf-like,0.713
B8,MAPPIT interaction score,CG42512,0.963
same,MAPPIT interaction score,Orco,-0.077
B9,MAPPIT interaction score,CG3565,2.71 (active)
same,MAPPIT interaction score,CG9588,0.822
same,MAPPIT interaction score,Prosalpha2,2.86 (active)
same,MAPPIT interaction score,Rpn1,6.22 (active)
same,MAPPIT interaction score,Rpt1,1.56
same,MAPPIT interaction score,Rpt6,0.824
B10,MAPPIT interaction score,CG34328,4.11 (active)
B11,MAPPIT interaction score,CG42245,0.497
B12,MAPPIT interaction score,CG34345; MAPPIT configuration: N-C,0.433
same,MAPPIT interaction score,CG34345; MAPPIT configuration: N-N,0.157
B13,MAPPIT interaction score,CG3473,0.831
same,MAPPIT interaction score,Ubc2,0.234

# Reference: the supplement of paper PMC10105736
